Compounds without any hit were thinned out: in the full panel of roughly 83,000, 20% have a hit.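 96-well plates, one dose, 48 hours. Percent growth reported; active if below 10.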 Calls of active or inactive are those of the source.
Key:
Assay in all cases: NCI-60 one-dose screen, 48 h (100 = growth as untreated, 0 = no growth, -100 = all killed)
Settings in all cases: 10 µM
EKVX NSCLC = tested on: EKVX NSCLC
SN12C renal = tested on: SN12C renal
UO-31 renal = tested on: UO-31 renal
TK-10 renal = tested on: TK-10 renal
ACHN renal = tested on: ACHN renal
CAKI-1 renal = tested on: CAKI-1 renal
A498 renal = tested on: A498 renal
CCRF-CEM leukemia = tested on: CCRF-CEM leukemia
MOLT-4 leukemia = tested on: MOLT-4 leukemia
SR leukemia = tested on: SR leukemia
RPMI-8226 leukemia = tested on: RPMI-8226 leukemia
OVCAR-8 ovarian = tested on: OVCAR-8 ovarian
OVCAR-5 ovarian = tested on: OVCAR-5 ovarian
OVCAR-4 ovarian = tested on: OVCAR-4 ovarian
SK-OV-3 ovarian = tested on: SK-OV-3 ovarian
IGROV1 ovarian = tested on: IGROV1 ovarian
OVCAR-3 ovarian = tested on: OVCAR-3 ovarian
HS 578T breast = tested on: HS 578T breast
NCI/ADR-RES ovarian = tested on: NCI/ADR-RES ovarian
T-47D breast = tested on: T-47D breast

Measured: growth

O=C(O)c1ccc(Cl)cc1Nc1ccc(F)cc1
active: OVCAR-3 ovarian 6.97%
inactive: EKVX NSCLC 67.3% | SN12C renal 69.4% | UO-31 renal 62.5% | TK-10 renal 84.9% | ACHN renal 82.4% | CAKI-1 renal 29.1% | A498 renal 83.7% | CCRF-CEM leukemia 31.4% | MOLT-4 leukemia 56.8% | SR leukemia 57.2% | RPMI-8226 leukemia 88.6% | OVCAR-8 ovarian 74.1% | OVCAR-5 ovarian 81% | OVCAR-4 ovarian 38% | SK-OV-3 ovarian 70.9% | IGROV1 ovarian 119% | HS 578T breast 94.3% | NCI/ADR-RES ovarian 91.3% | T-47D breast 78.7%

COc1ccc(C2=NN(C(=O)c3ccc(S(C)(=O)=O)cc3)C(c3ccc(OC)c(OC)c3)C2)c(OC)c1 (centres undefined)
inactive: EKVX NSCLC 98.7% | SN12C renal 100% | UO-31 renal 74.9% | TK-10 renal 116% | ACHN renal 102% | CAKI-1 renal 93.1% | A498 renal 98.5% | CCRF-CEM leukemia 103% | MOLT-4 leukemia 92.2% | SR leukemia 97.2% | RPMI-8226 leukemia 110% | OVCAR-8 ovarian 108% | OVCAR-5 ovarian 107% | OVCAR-4 ovarian 106% | SK-OV-3 ovarian 84.2% | IGROV1 ovarian 106% | OVCAR-3 ovarian 99.9% | HS 578T breast 101% | T-47D breast 74.8%

O=[N+]([O-])c1ccc(Oc2cccnc2)c([N+](=O)[O-])c1
inactive: EKVX NSCLC 93.9% | SN12C renal 97% | UO-31 renal 58.3% | TK-10 renal 67.5% | ACHN renal 72.4% | A498 renal 89.3% | CCRF-CEM leukemia 20.1% | MOLT-4 leukemia 76.4% | SR leukemia 21.1% | RPMI-8226 leukemia 25.4% | OVCAR-8 ovarian 91.7% | OVCAR-5 ovarian 93.6% | OVCAR-4 ovarian 50.2% | SK-OV-3 ovarian 104% | IGROV1 ovarian 92.2% | OVCAR-3 ovarian 66.2% | HS 578T breast 81.9% | NCI/ADR-RES ovarian 51.4% | T-47D breast 61.1%
active: CAKI-1 renal -9.25%

COc1ccc2c(c1)N(CCO)C1=C(C(=O)OC1)C2c1ccccc1 (centres undefined)
active: A498 renal -5.47% | OVCAR-3 ovarian -40.3% | HS 578T breast -5.25% | NCI/ADR-RES ovarian -2.83%
inactive: EKVX NSCLC 45% | SN12C renal 48.1% | UO-31 renal 47.1% | TK-10 renal 44.7% | ACHN renal 48.6% | CAKI-1 renal 14.9% | CCRF-CEM leukemia 20% | MOLT-4 leukemia 35.4% | SR leukemia 20.7% | RPMI-8226 leukemia 22% | OVCAR-8 ovarian 29.6% | OVCAR-5 ovarian 66.5% | OVCAR-4 ovarian 69.5% | SK-OV-3 ovarian 19.5% | T-47D breast 37.6%

COc1cc(-c2cc(C(=O)N3CCN(C(=O)c4ccccc4NCc4cccs4)CC3)nc3cc(-c4ccccc4)nn23)cc(OC)c1OC
active: OVCAR-3 ovarian 9.27%
inactive: EKVX NSCLC 94.4% | SN12C renal 87.5% | UO-31 renal 39.8% | TK-10 renal 70.1% | ACHN renal 73.9% | CAKI-1 renal 55.2% | A498 renal 74.2% | CCRF-CEM leukemia 73.9% | MOLT-4 leukemia 79.3% | SR leukemia 23% | RPMI-8226 leukemia 75.2% | OVCAR-8 ovarian 90% | OVCAR-5 ovarian 86.6% | OVCAR-4 ovarian 89.4% | IGROV1 ovarian 36.6% | HS 578T breast 85.7% | NCI/ADR-RES ovarian 52.6% | T-47D breast 79.6%

CCN(CC)CCCC(C)Nc1ccc2ccc(Cl)cc2n1 (centres undefined)
inactive: EKVX NSCLC 103% | SN12C renal 88.8% | UO-31 renal 85.8% | TK-10 renal 100% | ACHN renal 98.5% | CAKI-1 renal 104% | A498 renal 92.3% | CCRF-CEM leukemia 102% | MOLT-4 leukemia 96.5% | SR leukemia 96.4% | RPMI-8226 leukemia 97.3% | OVCAR-8 ovarian 94.4% | OVCAR-5 ovarian 102% | OVCAR-4 ovarian 116% | SK-OV-3 ovarian 104% | IGROV1 ovarian 101% | OVCAR-3 ovarian 97.8% | HS 578T breast 90.8% | NCI/ADR-RES ovarian 98% | T-47D breast 93.1%

O=C(Nc1ccncc1)C(=O)c1cn(S(=O)(=O)c2ccc(F)cc2)c2ccccc12
active: SR leukemia 2.09% | OVCAR-3 ovarian -21.9% | NCI/ADR-RES ovarian 2.06%
inactive: EKVX NSCLC 52.1% | SN12C renal 41.9% | UO-31 renal 20.6% | TK-10 renal 79% | ACHN renal 57.7% | CAKI-1 renal 52.9% | A498 renal 66.2% | CCRF-CEM leukemia 43.6% | MOLT-4 leukemia 25.7% | RPMI-8226 leukemia 15.5% | OVCAR-8 ovarian 30% | OVCAR-5 ovarian 72.4% | OVCAR-4 ovarian 66.9% | SK-OV-3 ovarian 91.2% | HS 578T breast 50.4% | T-47D breast 52.5%

CC/C(=N\N=C(/CC)c1ccc(Br)cc1)c1ccc(Br)cc1
inactive: EKVX NSCLC 90.6% | SN12C renal 96% | UO-31 renal 92.6% | TK-10 renal 111% | ACHN renal 94.4% | CAKI-1 renal 99.3% | A498 renal 103% | CCRF-CEM leukemia 105% | MOLT-4 leukemia 105% | SR leukemia 96.9% | RPMI-8226 leukemia 93.9% | OVCAR-8 ovarian 116% | OVCAR-5 ovarian 92.4% | OVCAR-4 ovarian 93.7% | SK-OV-3 ovarian 100% | IGROV1 ovarian 79.5% | HS 578T breast 110% | NCI/ADR-RES ovarian 105% | T-47D breast 83%

COc1ccc(/C=C/C(=O)Nc2ccc(-c3nc4ccc(OC)cc4s3)cc2)cc1
inactive: EKVX NSCLC 100% | SN12C renal 103% | UO-31 renal 85.2% | TK-10 renal 109% | ACHN renal 114% | CAKI-1 renal 104% | A498 renal 97.8% | CCRF-CEM leukemia 98.3% | MOLT-4 leukemia 81.6% | SR leukemia 86.7% | RPMI-8226 leukemia 96.4% | OVCAR-8 ovarian 106% | OVCAR-5 ovarian 108% | OVCAR-4 ovarian 128% | SK-OV-3 ovarian 104% | IGROV1 ovarian 118% | OVCAR-3 ovarian 124% | HS 578T breast 108% | NCI/ADR-RES ovarian 101% | T-47D breast 101%

COC(=O)C(=C\c1ccc2c(c1)OCO2)/C(=C/c1ccc2c(c1)OCO2)C(=O)OC
inactive: EKVX NSCLC 97% | SN12C renal 112% | UO-31 renal 90.3% | TK-10 renal 100% | ACHN renal 94.3% | CAKI-1 renal 94.7% | A498 renal 106% | CCRF-CEM leukemia 101% | MOLT-4 leukemia 105% | SR leukemia 98.8% | RPMI-8226 leukemia 98.7% | OVCAR-8 ovarian 103% | OVCAR-5 ovarian 98.9% | OVCAR-4 ovarian 106% | SK-OV-3 ovarian 105% | IGROV1 ovarian 87.1% | HS 578T breast 106% | NCI/ADR-RES ovarian 96.4% | T-47D breast 89.2%

CCc1ccc2c(c1)N(CCO)C1=C(C(=O)OC1)C2c1cc(OC)c(OC)c(OC)c1 (centres undefined)
active: A498 renal -13.7% | OVCAR-8 ovarian 8.75% | OVCAR-3 ovarian -57.6% | HS 578T breast 1.11% | NCI/ADR-RES ovarian -3.11%
inactive: EKVX NSCLC 29.9% | SN12C renal 28.8% | UO-31 renal 35.5% | TK-10 renal 57.9% | ACHN renal 32.2% | CAKI-1 renal 11.4% | CCRF-CEM leukemia 10.2% | MOLT-4 leukemia 11.4% | SR leukemia 12% | RPMI-8226 leukemia 18.3% | OVCAR-5 ovarian 36.6% | OVCAR-4 ovarian 48.6% | T-47D breast 59.7%

O=[N+]([O-])c1cccc(N=Cc2ccc3c(c2)OCO3)c1
inactive: EKVX NSCLC 104% | SN12C renal 101% | UO-31 renal 76.7% | TK-10 renal 106% | ACHN renal 122% | CAKI-1 renal 98.3% | A498 renal 118% | CCRF-CEM leukemia 97% | MOLT-4 leukemia 89.7% | SR leukemia 102% | RPMI-8226 leukemia 104% | OVCAR-8 ovarian 97.3% | OVCAR-5 ovarian 116% | OVCAR-4 ovarian 104% | SK-OV-3 ovarian 110% | IGROV1 ovarian 109% | OVCAR-3 ovarian 112% | HS 578T breast 116% | NCI/ADR-RES ovarian 105% | T-47D breast 103%

COc1cc(C)ccc1C(=O)c1ccc(C)cc1OC
active: A498 renal -4.5% | SR leukemia -10.2% | OVCAR-3 ovarian -39.2% | HS 578T breast -12.6% | NCI/ADR-RES ovarian -2.71%
inactive: EKVX NSCLC 31.2% | SN12C renal 43.2% | UO-31 renal 31.4% | TK-10 renal 38.3% | ACHN renal 60.8% | CAKI-1 renal 23.4% | CCRF-CEM leukemia 14.4% | MOLT-4 leukemia 32.3% | RPMI-8226 leukemia 21.9% | OVCAR-8 ovarian 23.9% | OVCAR-5 ovarian 46.8% | OVCAR-4 ovarian 63.1% | SK-OV-3 ovarian 17.1% | IGROV1 ovarian 37.2% | T-47D breast 50.6%

CN(C)CC(O)c1ccc2cc(Br)c3ccccc3c2c1 (centres undefined)
inactive: EKVX NSCLC 58.5% | SN12C renal 53.9% | UO-31 renal 57.6% | TK-10 renal 81.8% | ACHN renal 17.2% | CAKI-1 renal 73.1% | A498 renal 23.9% | CCRF-CEM leukemia 57.9% | MOLT-4 leukemia 31% | RPMI-8226 leukemia 56.1% | OVCAR-8 ovarian 79.7% | OVCAR-4 ovarian 84.9% | SK-OV-3 ovarian 95.4% | IGROV1 ovarian 22.5% | OVCAR-3 ovarian 81% | HS 578T breast 74.9% | NCI/ADR-RES ovarian 59.7% | T-47D breast 69.4%
active: SR leukemia 4.67%

Nc1ccn(C2CC(O)C(CO)O2)c(=O)n1 (centres undefined)
inactive: EKVX NSCLC 102% | SN12C renal 108% | UO-31 renal 96.4% | TK-10 renal 148% | ACHN renal 104% | CAKI-1 renal 99.4% | A498 renal 124% | CCRF-CEM leukemia 116% | MOLT-4 leukemia 104% | SR leukemia 92.7% | RPMI-8226 leukemia 112% | OVCAR-8 ovarian 106% | OVCAR-5 ovarian 92.4% | OVCAR-4 ovarian 114% | SK-OV-3 ovarian 105% | OVCAR-3 ovarian 123% | HS 578T breast 111% | NCI/ADR-RES ovarian 102% | T-47D breast 103%

O=C1OCC2=C1C(c1cccc(Cl)c1)c1cc3c(cc1N2CCO)CCC3 (centres undefined)
active: A498 renal -20.5% | OVCAR-8 ovarian 4.21% | OVCAR-3 ovarian -54.2% | HS 578T breast -1.05%
inactive: EKVX NSCLC 38.9% | SN12C renal 21.1% | UO-31 renal 19% | TK-10 renal 56.6% | ACHN renal 25.5% | CAKI-1 renal 11.2% | CCRF-CEM leukemia 10.4% | MOLT-4 leukemia 13.7% | SR leukemia 27.6% | RPMI-8226 leukemia 17.3% | OVCAR-5 ovarian 46.1% | OVCAR-4 ovarian 50.4% | SK-OV-3 ovarian 23.5% | IGROV1 ovarian 15.9% | T-47D breast 66.1%
